Screens deposited in PubChem BioAssay by National Center for Advancing Translational Sciences (NCATS).
CCT chaperon mod – cytosolic chaperonin activity modulation | purified chaperonin ATPase assay, HTRF ADP detection, 30 min | activity change, % (concentration not given with the values), hits read low | 0.3% of 360,000 active | AID 651819; in the data active means activity change below about -30%
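Enzyme 40 or 20 nM (batch-dependent) in Tris pH 7.4/KCl/MgCl2/DTT; cpd 76 uM single point; ATP 10 uM; 30 min 37 °C; Transcreener ADP HTRF detection, 30 min RT; ratio 665/615.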
TCR act – T cell receptor activation; primary human leukocytes, anti-CD3, IL-2 HTRF, 48 h; Potency, µM (doses to about 9.22 µM), most hits filed as activators; 330,000 tested, under 10 active
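Primary human leukocytes receive a-CD3 beads and test compound and are incubated 48 hr. Secreted IL-2 is then assayed by HTRF, measuring 665nm acceptor emission after 320nm excitation of the europium donor.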
Chronic BCR inh – chronic active BCR signaling inhibition. ABC-DLBCL IkBa-CBG/CBR reporter, luminescence ratio, 4 h. Potency, µM (series often up to 46.1 µM), most hits filed as inhibitors. 0.05% of 340,000 active. AID 493014; active means well fitted inhibition curve with a large enough effect in the signal ratio, with a control signal flat, not every such curve was filed as active; inconclusive means small, poorly fitted or top-dose-only effect, or effect the other way, or a change in a side signal; the % refers to the signal ratio
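Cell line TMD8 (human ABC DLBCL), stably expressing tet-inducible CBG68-IkBa fusion and CBR; IMDM/0.5% FBS; cpd up to 46 uM; dox induction, 4 h, 37C/5% CO2; dual luminescence; green/red ratio; MG132 control.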
Tb PFK inh-1 – T. brucei PFK enzyme inhibition. O15648. T. brucei PFK, ADP-Glo luminescence. Potency, µM (top dose mostly 57.5 µM), most hits filed as inhibitors. 0.17% of 330,000 active. AID 485367; further: nearly all actives have a fitted effect of over 60% in size
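1.25 nM PFK with 0.5 mM F6P and 0.1 mM ATP in 0.1 M TEA pH 8.0, 5 mM MgCl2, incubated 45 min at room temperature; ADP measured by ADP-Glo luminescence; compounds titrated up to 57 uM.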
S-ASM inh – blocks human secretory acid sphingomyelinase; placental ASM, HMU-PC fluorogenic substrate, 60 min; Potency, µM (doses to about 57.5 µM), hits mostly inhibitors; 0.006% of 340,000 active
Target sequence (P17405 47-631 limits assumed): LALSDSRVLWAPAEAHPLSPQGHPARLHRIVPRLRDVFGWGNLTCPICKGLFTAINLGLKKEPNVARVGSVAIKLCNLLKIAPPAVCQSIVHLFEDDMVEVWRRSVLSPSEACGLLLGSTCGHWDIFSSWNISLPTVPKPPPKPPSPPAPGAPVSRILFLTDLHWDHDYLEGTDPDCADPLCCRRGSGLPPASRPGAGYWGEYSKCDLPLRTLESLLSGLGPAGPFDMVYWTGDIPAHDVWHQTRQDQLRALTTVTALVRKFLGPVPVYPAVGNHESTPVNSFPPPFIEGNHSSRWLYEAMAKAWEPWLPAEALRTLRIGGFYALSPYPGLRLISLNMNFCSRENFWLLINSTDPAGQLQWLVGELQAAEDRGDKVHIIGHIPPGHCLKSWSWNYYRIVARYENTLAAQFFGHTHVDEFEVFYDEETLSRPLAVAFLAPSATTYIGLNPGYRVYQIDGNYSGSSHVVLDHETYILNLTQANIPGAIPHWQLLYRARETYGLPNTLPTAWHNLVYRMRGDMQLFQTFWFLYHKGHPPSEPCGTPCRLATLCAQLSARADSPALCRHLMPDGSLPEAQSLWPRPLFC
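HMU-PC0 cleavage (9 uM final) by human placental ASM, 60 min at 37 °C following 10 min compound exposure at RT; stopped at pH 10, fluorescence Ex 386/Em 447 nm.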
Tb PFK KinaseGlo – inhibits T. brucei PFK measured by ATP depletion; 47% of 1,100 active; AID 504636; Potency, µM (top dose mostly 57.5 µM); Tb PFK enzyme, ATP depletion, Kinase-Glo Plus luminescence; shares compounds with Tb PFK inh-1; calls by dose curve; further: nearly all actives have a fitted effect of over 60% in size
Tb PFK inh-2 – T. brucei PFK enzyme inhibition, hit validation; shares compounds with Tb PFK inh-1; purified T. brucei PFK, ADP-Glo luminescence, 45 min; Potency, µM (series often up to 57.5 µM), usual class: inhibitors; 41% of 1,100 active; further: nearly all actives have a fitted effect of over 60% in size
Hits are given with their value; . = inactive; ? = inconclusive; / = no result given. The list is not random: actives were taken first. Their share in the collection is about 0.49%. Unless noted, the call rests on the fitted dose curve; in most records, active means well fitted curve in the direction sought with a large enough effect; inconclusive means small, poorly fitted or top-dose-only effect, or another doubt; inactive means no such curve, though single readings can be large; an effect the other way counts as inactive or inconclusive.

SMILES	CCT chaperon mod	TCR act	Chronic BCR inh	Tb PFK inh-1	S-ASM inh	Tb PFK KinaseGlo	Tb PFK inh-2
COc1ccc(NC(=O)Cn2c(=O)oc3ccccc32)cc1	.	.	?	.	.	/	/
Cc1ccc(-n2c(/C=C\c3ccc(F)c(F)c3)nc3ccccc3c2=O)c(C)c1	/	/	.	/	/	/	/
COCCNC(=O)c1c(N)n(Cc2ccco2)c2nc3ccccc3nc12	.	.	?	.	.	/	/
Cc1cccc(NP(=O)(Oc2ccccc2F)Oc2ccccc2F)c1C	.	.	.	.	.	/	/
O=C1OC(c2cccs2)=N/C1=C/c1ccc(-c2cccc(C(=O)O)c2)o1	.	.	.	?	.	?	?
CC(C)(CS(=O)(=O)[O-])NC(=O)CC[N+](C)(C)CCO	.	.	.	0.675µM	.	0.239µM	0.426µM
c1ccc(C2(NC3=NCCO3)CCCCC2)cc1	.	/	/	/	/	/	/
CCOP(=O)(Nc1ccc2c(c1)C(=NNC(N)=S)c1ccccc1-2)OCC	.	.	/	/	.	/	/
Cc1cc(C)nc(NS(=O)(=O)c2ccc(NC(=O)c3cc(=O)c4ccccc4o3)cc2)n1	.	.	?	?	.	.	?
COc1ccc(C(=O)Nc2nnc(CC(=O)N/N=C/c3ccc(O)cc3O)s2)cc1	/	/	?	?	/	.	?
O=C(COC(=O)c1ccc(Cl)c(S(=O)(=O)N2CCOCC2)c1)Nc1ccc2[nH]c(=O)[nH]c2c1	.	.	.	?	.	?	?
Cc1cc(C)c2c(=O)n(CC(=O)Nc3ccc(Cl)cc3)sc2n1	.	.	?	8.49µM	.	?	3.79µM
C=C1C(O)[C@@H]2O[C@]3(CC[C@H](/C=C/C(C)[C@@H]4CC(C)=CC5(O[C@H](C[C@@](C)(O)C(=O)O)CCC5O)O4)O3)CC[C@H]2O[C@@H]1C(O)CC(C)[C@H]1OC2(CCCCO2)CCC1C (stereo partly drawn)	.	.	?	.	.	/	/
Clc1ccc(Cn2ccnc2)cn1	.	.	.	.	.	/	/
CCOc1ccc(NC(=O)Cn2sc3nc(C)cc(C)c3c2=O)cc1	.	.	.	?	.	?	8.49µM
CCn1c(O)c(/C=N/NC(=O)c2ccccc2)c(=O)n(CC)c1=S	.	.	?	.	.	/	/
CN1CCc2cc(O)cc3c2[C@H]1Cc1ccc(O)c(O)c1-3	.	.	/	/	.	/	/
CC(=O)OCC12CC(OC(=O)CC(C)C)C(C)=CC1OC1C(O)C(OC(C)=O)C2(C)C12CO2 (stereo not drawn)	.	.	/	/	.	/	/
CN(C)c1ccc(C(=S)N2CCN(c3ccc([N+](=O)[O-])cc3)CC2)cc1	.	.	.	12µM	.	8.49µM	13.5µM
CCN(CC)C(=O)c1ccc(NC(=O)Cn2nc(C)c3ccccc3c2=O)cc1	.	.	?	.	.	/	/
CCOC(=O)Cn1c(=O)oc2cc(S(=O)(=O)NC3CCCc4ccccc43)ccc21 (stereo not drawn)	.	.	?	.	.	/	/
COC(=O)c1ccc2c(c1)C(C)(C)C(/C=C/c1ccccc1O)=[N+]2C	.	.	?	13.5µM	.	.	?
Cc1nn(C)cc1/C=N\NC(=O)c1ccc(Cn2cc(Cl)cn2)cc1	.	.	.	26.9µM	.	9.53µM	?
O=C(COc1ccccc1[N+](=O)[O-])N/N=C/c1ccc(O)c([N+](=O)[O-])c1	.	.	.	?	.	.	?
O=c1c2ccccc2sn1-c1nccs1	.	.	.	8.49µM	.	?	?
SMILES	CCT chaperon mod	TCR act	Chronic BCR inh	Tb PFK inh-1	S-ASM inh	Tb PFK KinaseGlo	Tb PFK inh-2
COC(=O)C1=C(C(=O)OC)C2OC1c1cc3ccccc3cc12	.	.	/	/	.	/	/
O=c1c2cc(F)ccc2sn1-c1ccccc1	.	.	?	6.75µM	.	?	?
O=C(NCC1=C(c2ccc3ccccc3c2)C[C@@H]2CC[C@H]1N2Cc1ccco1)c1ccc([N+](=O)[O-])cc1	.	/	/	/	/	/	/
O=C1OC(/C(=C\Nc2ccc(F)cc2F)[N+](=O)[O-])c2ccccc21 (stereo not drawn)	.	.	.	?	.	.	.
N#Cc1ccc(OCC(=O)Nc2ccc(S(=O)(=O)N3CCOCC3)cc2)cc1	.	.	.	12µM	.	12µM	30.1µM
O=C(COc1ccc(Cl)cc1Cl)Nc1ccc(S(=O)(=O)NC2=NCCCCC2)cc1	.	.	?	15.1µM	.	?	30.1µM
O=c1c2ccccc2nc(Cc2ccccc2)n1-c1ccccc1	.	.	.	.	.	/	/
COc1ccc2[nH]c3c(=O)n(CCCCC(=O)NCCN4CCCC4)c(=S)[nH]c3c2c1	.	/	?	?	.	?	?
Nc1nc(=S)c2[nH]cnc2[nH]1	.	.	?	?	.	?	?
COC(=O)C1CCN(C(=O)COC(=O)c2cc(-c3ccccc3)nc3ccc(OC)cc23)CC1	.	.	?	?	.	?	?
N#Cc1ccc2ccn(CC(=O)NCc3ccco3)c2c1	.	.	.	21.3µM	.	13.5µM	30.1µM
O=C(NCCc1ccccc1)c1ccc2nc(-c3ccco3)c(-c3ccco3)nc2c1	.	.	?	?	.	?	?
O=C(NNC(=O)c1ccccc1Br)c1ccc2nc[nH]c2c1	.	.	?	21.3µM	.	?	?
O=[N+]([O-])c1cc(F)c(N2CCCC2)cc1Br	.	.	.	.	.	/	/
O=C1OC(/C(=C\Nc2cc(Cl)ccc2O)[N+](=O)[O-])c2ccccc21 (stereo not drawn)	.	.	.	?	.	.	.
CCc1nnc(NS(=O)(=O)c2ccc(NC(=O)COc3ccc(Cl)c(C)c3)cc2)s1	.	.	.	5.36µM	.	2.39µM	7.57µM
O=[N+]([O-])c1[nH]cnc1Br	.	.	/	/	.	/	/
Cc1ccc(Cl)cc1NC(=O)C[n+]1ccc(Cc2ccc([N+](=O)[O-])cc2)cc1	.	.	.	?	.	?	?
COc1ccc(C(c2nnnn2C(C)(C)C)N2CCC3(CC2)C(=O)NCN3c2ccccc2)cc1 (stereo not drawn)	.	/	/	/	/	/	/
C[C@@H]1NCCc2cc(O)c(O)cc21	.	.	.	?	.	8.49µM	?
CN1C(=O)C(=Cc2ccc(-c3cccc(Cl)c3)o2)C(=O)N(C)C1=O	/	/	.	.	/	/	/
CCSc1nnc(NC(=O)COc2ccccc2[N+](=O)[O-])s1	.	.	?	.	.	/	/
O=[N+]([O-])c1ccc(CNc2cccc(F)c2)s1	.	/	.	13.5µM	.	5.36µM	13.5µM
CCOC(=O)[C@]12Cc3cc(Cl)ccc3[C@H]1N(C(C)C)C(=O)c1ccccc12	.	/	/	/	/	/	/
